Screening data deposited in PubChem BioAssay by several laboratories.
Only some compounds are listed: those with a hit (about 3.1% of all), similar ones and a draw of the others.
Mac1 fbg inh – inhibitors of human CD11b/CD18 binding to fibrinogen. 93,000 compounds, 0.54% hits. inhibition, % at 10 µM. K562 CD11b/CD18 adhesion to fibrinogen, ATPlite luminescence; Mn2+ added to activate the integrin. AID 1497. P05107+P11215;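 active = primary inhibition of 50% or more at 10 µM, then 40% or more on retest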
ERa coact inh – blocks coactivator binding to human estrogen receptor alpha; P03372; TR-FRET ER-alpha LBD / SRC-1 peptide, estradiol-bound; inhibition, % at 25.6 µM; 86,000 compounds, 1.7% hits; in the data active = inhibition above about 50%
Target sequence (P03372 whole entry, looked up, the tested form may be a part): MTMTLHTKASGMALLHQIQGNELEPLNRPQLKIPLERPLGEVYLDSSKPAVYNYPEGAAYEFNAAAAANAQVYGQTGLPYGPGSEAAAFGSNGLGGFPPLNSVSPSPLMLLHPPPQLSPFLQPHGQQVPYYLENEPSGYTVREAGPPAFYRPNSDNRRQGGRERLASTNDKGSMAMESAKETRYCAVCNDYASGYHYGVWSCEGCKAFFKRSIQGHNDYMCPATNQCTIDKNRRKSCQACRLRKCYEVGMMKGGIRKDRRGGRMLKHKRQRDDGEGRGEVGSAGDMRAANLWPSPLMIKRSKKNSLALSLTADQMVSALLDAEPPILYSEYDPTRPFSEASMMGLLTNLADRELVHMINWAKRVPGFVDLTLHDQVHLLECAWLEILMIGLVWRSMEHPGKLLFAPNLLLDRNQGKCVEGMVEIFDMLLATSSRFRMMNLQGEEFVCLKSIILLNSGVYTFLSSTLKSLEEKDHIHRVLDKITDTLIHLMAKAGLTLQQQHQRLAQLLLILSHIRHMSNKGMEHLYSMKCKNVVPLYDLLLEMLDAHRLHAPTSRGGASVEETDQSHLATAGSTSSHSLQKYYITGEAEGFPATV
Mac1 fbg enh – CD11b/CD18-fibrinogen binding enhancement; K562 CD11b/CD18 adhesion to fibrinogen, ATPlite luminescence; P05107+P11215; activation, % at 10 µM; 93,000 compounds, 0.07% hits;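 active = 10 µM primary screen giving 50% or more activity, confirmed by 40% or more on retest at that dose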
ERa coact pot – enhances coactivator binding to human estrogen receptor alpha | TR-FRET ERalpha-LBD/SRC-Cy5 coactivator binding, 2 h; 100 = basal binding, no effect | coactivator binding (% of control), % at 25.6 µM | 86,000 compounds, 1.3% hits | AID 639; in the data active = activity above about 200%;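 also: binding measured in presence of low estradiol as agonist stimulus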
ERb coact inh – ER-beta (human) coactivator binding inhibition; Q92731; TR-FRET ER-beta LBD / SRC1-Cy5 peptide binding; receptor agonist-loaded with 1 µM estradiol; inhibition, % at 25.6 µM; 86,000 compounds, 1.3% hits;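 active = compounds whose percent inhibition of the receptor-coactivator binding signal exceeds about 50% in the single-dose screen, limit read from the data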
Each line names hits and unclear results; the compound was inactive in the other large screens; [ ] = another dose, or the depositor's remark.

O=c1[nH]c(=O)n(Cc2ccco2)c(O)c1/C=N/N1CCCCC1	none (no result: ERa coact inh, ERa coact pot, ERb coact inh)
O=C(c1c[nH]cc1-c1ccccc1)c1cccc2ccccc12	none (no result: Mac1 fbg inh, Mac1 fbg enh)
O=C(c1ccc2nc(-c3ccco3)c(-c3ccco3)nc2c1)N1CCC2(CC1)OCCO2	ERa coact inh 56[fluorescence artefact?], ERb coact inh 76[fluorescence artefact?]
O=C(c1ccc(CS(=O)(=O)c2ccc(Br)cc2)o1)N1CCC2(CC1)OCCO2	none
CCOc1ccccc1-n1c(O)c(C=Nc2ccc(N(CC)CC)cc2)c(=O)[nH]c1=O	ERa coact inh 62[fluorescence artefact?]
COCC(C)OC(=O)c1c(N)n(Cc2ccco2)c2nc3ccccc3nc12 (configuration not stated)	ERb coact inh 58[fluorescence artefact?] (no result: Mac1 fbg inh, Mac1 fbg enh)
CCN1/C(=C\C=C\C2=[N+](CC)c3ccccc3C2(C)C)C(C)(C)c2ccccc21	Mac1 fbg inh 97
COc1ccc(Cn2c(N)c(C(=O)NCc3ccco3)c3nc4ccccc4nc32)cc1	ERa coact inh 73 (no result: Mac1 fbg inh, Mac1 fbg enh)
N#CCC(=O)NN1Cc2ccccc2C1=N	none (no result: ERa coact inh, ERa coact pot, ERb coact inh)
C=CCOc1ccc(CC2C(=O)N(C)C(=O)N(C)C2=O)cc1	ERa coact inh 57
CCOC(=O)c1c(N)n(Cc2ccco2)c2nc3ccccc3nc12	none
N#CCCn1cc(C(=O)Nc2ccccc2Br)c(-c2ccc3c(c2)OCCO3)n1	none (no result: ERa coact inh, ERa coact pot, ERb coact inh)
CCOC(=O)N(C)c1ccc(C(O)(C(=O)OCC)C(F)(F)F)cc1 (configuration not stated)	none
CC12CN3CC(C)(CN(C1)C3c1ccncc1)C2=O (configuration not stated)	ERb coact inh 93[fluorescence artefact?]
Cc1cc2c(s1)NC(=O)CN=C2c1cccs1	none
Clc1cccc(Cl)c1CN1CCN(c2ccccc2)CC1	none
CC(C)N1C(=O)CCC1C(=O)N1CCC2(CC1)OCCO2 (configuration not stated)	none
Clc1cccc(Cl)c1C1N2CCCN12 (configuration not stated)	ERb coact inh 81[fluorescence artefact?]
CCOc1ccccc1N1C(=O)NC(=O)C(CCc2ccncc2)(CCc2ccncc2)C1=O	ERa coact pot 384 (no result: Mac1 fbg inh, Mac1 fbg enh)
COc1ccc(C(Nc2ccccc2)P(=O)(Oc2ccccc2)Oc2ccccc2)cc1 (configuration not stated)	none (no result: ERa coact inh, ERa coact pot, ERb coact inh)
Cc1cccc(-n2c(-c3cccs3)nc3ccccc3c2=O)c1	none (no result: ERa coact inh, ERa coact pot, ERb coact inh)
COc1ccccc1CCNCc1cc2c(cc1[N+](=O)[O-])OCO2	none (no result: ERa coact inh, ERa coact pot, ERb coact inh)
CC1=CC(=C2C(=O)NC(=S)NC2=O)C=C(C(F)(F)F)N1C	ERa coact inh 52[fluorescence artefact?], ERb coact inh 63[fluorescence artefact?]
CCOC(=O)c1c(C)[nH]c(C(=O)C(Cc2ccccc2)N(C)C)c1C (configuration not stated)	none (no result: ERa coact inh, ERa coact pot, ERb coact inh)
O=c1[nH]c(=S)n(C2CC2)c(O)c1C=Nc1cccc(C(F)(F)F)c1	none (no result: ERa coact inh, ERa coact pot, ERb coact inh)
O=C(C1CCC(=O)N1Cc1ccccc1Cl)N1CCC2(CC1)OCCO2 (configuration not stated)	ERa coact pot 809[fluorescence artefact?]
CN(C)c1ccc(NC(=O)CN2C(=O)CN=C(c3ccccc3)c3ccccc32)cc1	ERb coact inh 53[fluorescence artefact?]
O=P(NCc1ccccc1)(Oc1ccccc1)Oc1ccccc1	none (no result: ERa coact inh, ERa coact pot, ERb coact inh)
CCC(=NCCc1c[nH]c2ccccc12)c1c(O)n(C)c(=O)n(C)c1=O	Mac1 fbg inh 79
O=C(c1ccc(CS(=O)(=O)c2ccccc2)o1)N1CCC2(CC1)OCCO2	ERb coact inh 74[fluorescence artefact?]
O=C1CN=C(c2cccs2)c2c(sc3c2CCCC3)N1	ERb coact inh 64[fluorescence artefact?] (no result: Mac1 fbg inh, Mac1 fbg enh)
CCn1nc(-c2cccs2)nc2c(=O)n(C)c(=O)nc1-2	Mac1 fbg inh 63 (no result: ERa coact inh, ERa coact pot, ERb coact inh)
COC(=O)C(O)(c1ccc(N(C)C(=O)OC(C)C)cc1)C(F)(F)F (configuration not stated)	ERb coact inh 68
c1ccc(C2N3CCCN23)cc1 (configuration not stated)	none
